The supplement of paper PMC8728848
This excerpt belongs to a sample that is enriched for the strongest signals.

Key:
Experiment in all cases: glycan array binding signal (z-score within array); higher = stronger binding
Conditions in all cases: glycan notation: IUPAC condensed, linker removed
[1] = target: Fuc(a1-2)Gal(b1-3)GalNAc(b1-4)[Neu5Ac(a2-3)]Gal(b1-4)Glc
Procedure, shortened: (§1)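 Arrays were curated from the Consortium for Functional Glycomics database, 3228 in total, and kept only where the protein sequence was available. Binding is expressed as a within-array Z-score. This score was averaged across arrays of the same protein sequence at different concentrations or buffers and across linkers, and negative values can be read as non-binding.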

Fuc(a1-2)Gal(b1-3)GlcNAc = target: Fuc(a1-2)Gal(b1-3)GlcNAc
Procedure, shortened: as §1

[2] = target: Fuc(a1-2)Gal(b1-3)GlcNAc(b1-2)Man(a1-3)[Fuc(a1-2)Gal(b1-3)GlcNAc(b1-2)Man(a1-6)]Man(b1-4)GlcNAc(b1-4)GlcNAc
Procedure, shortened: as §1

[3] = target: Fuc(a1-2)Gal(b1-3)[Fuc(a1-4)]GlcNAc(b1-3)[Fuc(a1-3)[Gal(b1-4)]GlcNAc(b1-6)]Gal(b1-4)Glc
Procedure, shortened: as §1

[4] = target: Fuc(a1-2)[Gal(a1-3)]Gal(b1-3)GlcNAc
Procedure, shortened: as §1

[5] = target: Fuc(a1-2)[Gal(a1-3)]Gal(b1-4)GlcNAc(b1-2)Man(a1-3)[Fuc(a1-2)[Gal(a1-3)]Gal(b1-4)GlcNAc(b1-2)Man(a1-6)]Man(b1-4)GlcNAc(b1-4)GlcNAc
Procedure, shortened: as §1

[6] = target: Fuc(a1-2)[GalNAc(a1-3)]Gal(b1-4)GlcNAc(b1-2)Man
Procedure, shortened: as §1

Fuc(b1-3)GlcNAc = target: Fuc(b1-3)GlcNAc
Procedure, shortened: as §1

Gal(b1-3)Gal = target: Gal(b1-3)Gal
Procedure, shortened: as §1

[7] = target: Gal(b1-3)[Fuc(a1-4)]GlcNAc(b1-2)Man(a1-3)[Gal(b1-3)[Fuc(a1-4)]GlcNAc(b1-2)Man(a1-6)]Man(b1-4)GlcNAc(b1-4)[Fuc(a1-6)]GlcNAc
Procedure, shortened: as §1

Gal(b1-4)Gal = target: Gal(b1-4)Gal
Procedure, shortened: as §1

Gal(b1-4)Glc6S = target: Gal(b1-4)Glc6S
Procedure, shortened: as §1

Gal(b1-4)GlcNAc = target: Gal(b1-4)GlcNAc
Procedure, shortened: as §1

[8] = target: Gal(b1-4)GlcNAc(b1-2)Man(a1-6)[Man(a1-3)]Man(b1-4)GlcNAc(b1-4)GlcNAc
Procedure, shortened: as §1

[9] = target: Gal(b1-4)GlcNAc(b1-2)[Gal(b1-4)GlcNAc(b1-6)]Man(a1-6)[Gal(b1-4)GlcNAc(b1-2)Man(a1-3)]Man(b1-4)GlcNAc(b1-4)[Fuc(a1-6)]GlcNAc
Procedure, shortened: as §1

[10] = target: Gal(b1-4)GlcNAc(b1-3)Gal(b1-4)GlcNAc(b1-3)GalNAc
Procedure, shortened: as §1

Gal6P(b1-4)GlcNAc = target: Gal6P(b1-4)GlcNAc
Procedure, shortened: as §1

Gal6S(b1-4)Glc6S = target: Gal6S(b1-4)Glc6S
Procedure, shortened: as §1

[11] = target: GalNAc(b1-3)Gal(a1-4)Gal(b1-4)GlcNAc
Procedure, shortened: as §1

GlcA(b1-6)Gal = target: GlcA(b1-6)Gal
Procedure, shortened: as §1

[12] = target: GlcNAc(a1-4)Gal(b1-4)GlcNAc(b1-3)Gal(b1-4)[Fuc(a1-3)]GlcNAc(b1-3)Gal(b1-4)[Fuc(a1-3)]GlcNAc
Procedure, shortened: as §1

[13] = target: GlcNAc(b1-2)[GlcNAc(b1-4)]Man(a1-3)[GlcNAc(b1-2)Man(a1-6)]Man(b1-4)GlcNAc(b1-4)GlcNAc
Procedure, shortened: as §1

[14] = target: GlcNAc(b1-2)[GlcNAc(b1-4)]Man(a1-3)[GlcNAc(b1-4)][GlcNAc(b1-2)[GlcNAc(b1-6)]Man(a1-6)]Man(b1-4)GlcNAc(b1-4)GlcNAc
Procedure, shortened: as §1

[15] = target: GlcNAc(b1-4)GlcNAc(b1-4)GlcNAc
Procedure, shortened: as §1

[16] = target: GlcNAc(b1-4)GlcNAc(b1-4)GlcNAc(b1-4)GlcNAc(b1-4)GlcNAc(b1-4)GlcNAc
Procedure, shortened: as §1

[17] = target: Man(a1-2)Man(a1-2)Man(a1-3)Man
Procedure, shortened: as §1

[18] = target: Man(a1-2)Man(a1-2)Man(a1-6)[Man(a1-3)]Man
Procedure, shortened: as §1

Man(a1-2)Man(a1-3)Man = target: Man(a1-2)Man(a1-3)Man
Procedure, shortened: as §1

[19] = target: Man(a1-2)Man(a1-3)[Man(a1-2)Man(a1-6)]Man
Procedure, shortened: as §1

[20] = target: Man(a1-2)Man(a1-3)[Man(a1-2)Man(a1-6)]Man(a1-6)[Man(a1-2)Man(a1-2)Man(a1-3)]Man
Procedure, shortened: as §1

B1: Microvirin-2 (Microcystis aeruginosa) (protein)
chain: MPNFSHTCSSINYDPDSTILSAECQARDGEWLPTELRLSDHIGNIDGELQFGDQNFQETCQDCHLEFGDGEQSVWLVCTCQTMDGEWKSTQILLDSQIDNNDSQLEIGGSMPNFSHTCSSINYDPDSTILSAECQARDGEWLPTELRLSDHIGNIDGELQFGDQNFQETCQDCHLEFGDGEQSVWLVCTCQTMDGEWKSTQILLDSQIDNNDSQLEIG
Question: How did the “glycan array binding signal (z-score)” value [1] turn out when B1 was run?
Answer: Its value is -0.133.

Question: And the “glycan array binding signal (z-score)” value (Fuc(a1-2)Gal(b1-3)GlcNAc)?
Answer: The value was -0.139.

Question: And the “glycan array binding signal (z-score)” value [2]?
Answer: Its value is 0.021.

Question: And the “glycan array binding signal (z-score)” value [3]?
Answer: The value was -0.137.

Question: And the “glycan array binding signal (z-score)” value [4]?
Answer: The value was -0.138.

Question: And the “glycan array binding signal (z-score)” value [5]?
Answer: Its value is -0.113.

Question: And the “glycan array binding signal (z-score)” value [6]?
Answer: Its value is -0.138.

Question: What about the “glycan array binding signal (z-score)” value (Fuc(b1-3)GlcNAc) of the same binder?
Answer: The value was -0.137.

Question: What about the “glycan array binding signal (z-score)” value (Gal(b1-3)Gal) of the same binder?
Answer: Its value is -0.144.

Question: And the “glycan array binding signal (z-score)” value [7]?
Answer: The value was 0.648.

Question: And the “glycan array binding signal (z-score)” value (Gal(b1-4)Gal)?
Answer: Its value is -0.143.

Question: And the “glycan array binding signal (z-score)” value (Gal(b1-4)Glc6S)?
Answer: Its value is -0.134.

Question: What about the “glycan array binding signal (z-score)” value (Gal(b1-4)GlcNAc) of the same binder?
Answer: The value was -0.131.

Question: What about the “glycan array binding signal (z-score)” value [8] of the same binder?
Answer: Its value is -0.141.

Question: And the “glycan array binding signal (z-score)” value [9]?
Answer: The value was -0.131.

Question: And the “glycan array binding signal (z-score)” value [10]?
Answer: The value was 0.024.

Question: What about the “glycan array binding signal (z-score)” value (Gal6P(b1-4)GlcNAc) of the same binder?
Answer: The value was -0.134.

Question: And the “glycan array binding signal (z-score)” value (Gal6S(b1-4)Glc6S)?
Answer: Its value is -0.128.

Question: And the “glycan array binding signal (z-score)” value [11]?
Answer: Its value is -0.131.

Question: What about the “glycan array binding signal (z-score)” value (GlcA(b1-6)Gal) of the same binder?
Answer: The value was -0.139.

Question: What about the “glycan array binding signal (z-score)” value [12] of the same binder?
Answer: The value was -0.031.

Question: What about the “glycan array binding signal (z-score)” value [13] of the same binder?
Answer: Its value is -0.139.

Question: What about the “glycan array binding signal (z-score)” value [14] of the same binder?
Answer: Its value is -0.141.

Question: What about the “glycan array binding signal (z-score)” value [15] of the same binder?
Answer: The value was -0.14.

Question: And the “glycan array binding signal (z-score)” value [16]?
Answer: Its value is -0.135.

Question: What about the “glycan array binding signal (z-score)” value [17] of the same binder?
Answer: Its value is 5.28.

Question: What about the “glycan array binding signal (z-score)” value [18] of the same binder?
Answer: Its value is 9.44.

Question: And the “glycan array binding signal (z-score)” value (Man(a1-2)Man(a1-3)Man)?
Answer: The value was 4.43.

Question: What about the “glycan array binding signal (z-score)” value [19] of the same binder?
Answer: The value was 7.03.

Question: What about the “glycan array binding signal (z-score)” value [20] of the same binder?
Answer: The value was 6.69.
